Consider 35 compounds from PubChem BioAssay.

Molecules are shown by their SMILES. A number with no mark means an inactive call.

This assay in a line: small-molecule microarray binders of probe aXIP, primary screen, biochemical, NeuroSMM set, 635/667 nm fluorescence (AID 1119).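 Further: probe is the protein aXip251-270 applied at 1 µg/mL to compound-printed slides; binding of probe to printed compounds measured as 667 nm fluorescence plus signal to noise.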 The conditions noted are these: higher = more signal, called active from +8 up or from −8 down.
Turning to `COC(=O)[C@@H]1N=C(c2ccc(OCCCO)cc2)O[C@@H]1C`, the composite Z-score is -0.385. In the case of `C=C[C@H]1C(C(=O)OCC)=CC[C@@H](c2ccccc2)N1S(=O)(=O)c1ccc(C)cc1`, the composite Z-score was -0.176. Consider `CC(c1ccccc1)C(O)C1C=CC2C(=O)N(C)C(=O)C2N1Nc1ccccc1` (stereo not given), for which the composite Z-score is 0.318.

Regarding `NC(=O)NCC#Cc1ccc2c(c1)[C@]1(C(=O)N2)[C@H](c2ccccc2OCCO)N2[C@H](c3ccccc3)[C@H](c3ccccc3)OC(=O)[C@H]2[C@@H]1C(=O)NC[C@H](O)c1ccccc1`, the composite Z-score was -0.17. Turning to `CCCCC[C@H]1OC[C@@]23C=C(Br)[C@@H](CC12)[C@@]1(CO1)C3=O` (stereo not given in full), the composite Z-score is 0.39. In the case of `CCC#CCN(Cc1ccccc1Br)[C@H](/C=C/C1CC1)[C@@H](O)Cc1ccccc1`, the composite Z-score is -0.457. For the compound `COC(=O)C(CC#Cc1ccc2c(c1)[C@]1(C(=O)N2)[C@H](c2ccc(O)cc2)N2[C@H](c3ccccc3)[C@H](c3ccccc3)OC(=O)[C@H]2[C@@H]1C(=O)NC[C@H](O)c1ccccc1)C(=O)OC`, the composite Z-score is 0.564. Turning to `CCCCC(O)C1C=CC2C(=O)N(C)C(=O)C2N1N(c1ccccc1)c1ccccc1` (stereo not given), the composite Z-score was 0.418. With `O=C1[C@H]2C=C(I)[C@H](C[C@@H]2OCCOCCO)[C@@]12CO2`, the composite Z-score is -0.175. Turning to `C=CC[C@]1(C(=O)N2CCCCC2)N=C(c2ccc(OCCCO)cc2)O[C@H]1c1ccccc1CN=[N+]=[N-]`, the composite Z-score was 0.256. Regarding `COC(=O)[C@@]1(Cc2ccc(OC)cc2)[C@H]2c3cc(C(=O)N4CCCC4)n(CCO)c3C[C@H]2CN1C(=O)c1ccccc1`, the composite Z-score was -0.423. Turning to `C=CC[C@]1(C(=O)N2CCOCC2)COC(c2ccc(OCCCO)cc2)=N1`, the composite Z-score was -0.275. For `CN(C)C(=O)[C@]1(CCC(=O)OC(C)(C)C)N=C(c2ccc(OCCCO)cc2)O[C@@H]1c1ccccc1CN=[N+]=[N-]`, the composite Z-score was -0.579. For `CO[C@H]1O[C@H](CO)[C@@H](OC(=O)Nc2ccc3c(c2)OCO3)[C@H](OC(=O)Nc2ccc3c(c2)OCO3)[C@@H]1OC(=O)Nc1ccc2c(c1)OCO2`, the composite Z-score was 0.871. Regarding `C=C[C@@H](OC)[C@H](OC(=O)Nc1ccc(OC)cc1)c1ccc(O)c(F)c1`, the composite Z-score was 0.656. Take `COC(=O)c1c(CC[C@@H](CO)NC(=O)N[C@@H](C)Cn2cc(-c3ccccn3)nn2)oc(C(C)=O)c1C(=O)OC`: the composite Z-score is 0.615. With `CCCC[C@@H](O)C1=C(COC)C[C@H]2C(=O)N(Cc3ccccc3)C(=O)[C@H]2[C@H]1CO`, the composite Z-score was -0.306. Regarding `CCCN1C(=O)[C@]2(Cc3ccccc31)N=C(c1ccc(OCCCO)cc1)O[C@@H]2c1ccccc1`, the composite Z-score is 0.0068. With `CCOC(=O)C[C@H]1[C@H](OC(=O)c2ccc(C(=O)c3ccccc3)cc2)[C@@H](NC(=O)C2CCCCC2)c2cc(OCCCO)ccc2N1C(=O)c1ccc2ccccc2n1`, the composite Z-score was -0.482. Consider `COc1cccc(C)c1NC(=O)O[C@H]1[C@H](OC(=O)Nc2ccc3c(c2)OCO3)[C@@H](OC(=O)Nc2ccc3c(c2)OCO3)[C@@H](OC)O[C@@H]1CO`, for which the composite Z-score was 0.525. Turning to `CC(C)(C)OC(=O)COc1cccc(C(=O)CCN2CCOCC2)c1`, the composite Z-score is 0.784. Under `CC(C)NC(=O)[C@@]1(C)c2ccccc2C(=O)N(Cc2ccc(OC(F)(F)F)cc2)[C@H]1c1ccc(CO)cc1` stands -0.263. With `COc1cc2c(cc1O)C(c1cccs1)N(Cc1cc3c(cc1Br)OCO3)CC2` (stereo not given), the composite Z-score was 0.715. On to `CCCCNC(=O)c1ccc(C#CC(C)(C)C)c(OC(C)=O)c1`, for which the composite Z-score is 0.0956.

For the compound `CCCC1(C(=O)OC)C=C2C(=C(C)C(=O)C2C)CN1` (stereo not given), the composite Z-score is 0.931. Take `O=C(C1N=C(c2ccc(OCCCO)cc2)N(c2ccccc2)O1)N1CCCCC1` (stereo not given): the composite Z-score is 1.91. Under `CCCCN1CC=CC23O[C@@H]4/C=C\CCC(C)OC(=O)C4[C@H]2C(=O)N(CCCO)[C@@H]3C1=O` (stereo not given in full) stands 0.986; under `Cc1ccc(S[C@]2(C(=O)NCC(F)(F)F)CC(=O)N(Cc3cc(C(F)(F)F)cc(C(F)(F)F)c3)[C@@H]2c2ccc(CO)cc2)cc1`, -0.0775.

For the compound `COC(=O)[C@@]1(Cc2ccc(F)cc2)[C@H]2c3cc(C(=O)N(C)C)n(CCc4ccc(OC)c(Br)c4)c3C[C@H]2CN1C(=O)c1ccccc1`, the composite Z-score was 0.562. On to `O=C(NCCN1CCOCC1)[C@@H]1c2ccccc2C(=O)N(Cc2ccccc2Cl)[C@H]1c1ccc(CO)cc1`, for which the composite Z-score is 0.239. Turning to `CCCCCN1CC=CC23O[C@@H]4/C=C\CCCOC(=O)C4[C@H]2C(=O)N(C(C)CO)[C@@H]3C1=O` (stereo not given in full), the composite Z-score is 0.0199. Regarding `COc1ccc(CCNC(=O)[C@@H]2c3ccccc3C(=O)N(C3CCCCC3)[C@H]2c2ccc(CO)cc2)cc1`, the composite Z-score is 0.0861. As for `C=CCNC(=O)[C@H]1[C@@H]2C(=O)O[C@@H](c3ccccc3)[C@@H](c3ccccc3)N2[C@@H](c2ccccc2OCCO)[C@]12C(=O)N(C(=O)OCCOC)c1ccc(C#CC3(O)CCCCCC3)cc12`, the composite Z-score is 0.359. For the compound `C#Cc1cc2ccccc2oc1=O`, the composite Z-score is 0.207. With `CCCC=C(CCC)[C@@H](NS(=O)(=O)CC12CCC(CC1=O)C2(C)C)c1ccc(C(=O)OC)cc1` (stereo not given in full), the composite Z-score was 0.234.
